# In PubChem BioAssay (NCI):
# The panel holds about 79,000 compounds, 15% with a hit somewhere; the sample as a whole holds those more often. A number with no mark means an inactive call. The source made the active and inactive calls. Rule as the data show it: active = growth inhibition above about 70%; inactive = the rest.
# Tests used:
# [1] = NCI Yeast Anticancer Drug Screen. Data for the rad50 strain (AID 155);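 also: 0% = growth of vehicle-only cultures of the same strain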; settings: S. cerevisiae rad50 strain growth inhibition; at 50.0 µM; stronger effect = higher value
# Procedure, shortened: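 Relative growth inhibition (compound vs vehicle) was measured in yeast with a defined repair-gene alteration.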
# [2] = NCI Yeast Anticancer Drug Screen. Data for the mec2-1 strain (AID 157); settings: S. cerevisiae mec2-1 strain, at 50.0 µM, stronger effect = higher value
# Procedure, shortened: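 Vehicle-treated cultures served as reference for growth inhibition of compound-exposed mec2-1 yeast.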
# [3] = NCI Yeast Anticancer Drug Screen. Data for the sgs1 mgt1 strain (AID 161);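 also: 0% = growth of cultures given vehicle only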; settings: S. cerevisiae sgs1 mgt1 strain, at 50.0 µM, stronger effect = higher value
# Procedure, shortened: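 Read-out: growth inhibition vs vehicle controls. Cells: mutant yeast strain deficient in DNA damage repair.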
# [4] = NCI Yeast Anticancer Drug Screen. Data for the cln2 rad14 strain (AID 165);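 also: 0% = growth equal to vehicle treated cultures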; settings: S. cerevisiae cln2 rad14 strain, at 50.0 µM, stronger effect = higher value
# Procedure, shortened: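 Each compound was tested on cln2 rad14 yeast. Inhibition of growth was calculated against vehicle-exposed controls.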
# [5] = NCI Yeast Anticancer Drug Screen. Data for the bub3 strain (AID 167); settings: S. cerevisiae bub3 mutant strain, at 50.0 µM, stronger effect = higher value
# Procedure, shortened: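 Screening used yeast with an engineered genetic alteration affecting cell cycle control. Compound-exposed cultures were compared with vehicle cultures, and reduced growth was taken as inhibition.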
# [6] = NCI Yeast Anticancer Drug Screen. Data for the mlh1 rad18 strain (AID 175); settings: S. cerevisiae mlh1 rad18 strain growth inhibition; at 50.0 µM; stronger effect = higher value
# Procedure, shortened: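 Vehicle-treated cultures served as the reference for growth inhibition in a yeast strain carrying DNA damage repair alterations exposed to each compound.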
Compound,growth inhibition [1],growth inhibition [2],growth inhibition [3],growth inhibition [4],growth inhibition [5],growth inhibition [6]
FC(F)(F)[S-].FC(F)(F)[S-].[C-]#[O+].[C-]#[O+].[C-]#[O+].[C-]#[O+].[C-]#[O+].[C-]#[O+].[C-]#[O+].[C-]#[O+].[Mn].[Mn],99.3% (active),99.6% (active),99.7% (active),99% (active),99% (active),99.3% (active)
CC12CCC3C4CCC(=O)C=C4CCC3C1CC1CC(=O)OC12 (stereo unspecified),-4.15%,1%,0.4%,-7.95%,11.7%,-2.8%
CCC[N+]12C(O)C(CC)C3CC1C1N(C)c4ccc(Br)cc4C14CC2C3C4O (stereo unspecified),27.9%,8.3%,4.35%,-12.3%,6.85%,20.9%
S=P(C1CCCCC1)(C1CCCCC1)C(c1cccnc1)N1CCCC1 (stereo unspecified),-6.85%,-9.1%,-6.3%,-5.85%,20.6%,14.1%
Cc1ccc(OP(=O)(Oc2ccc(C)cc2)Oc2ccc(C)cc2)cc1.Cc1ccc(OP(=O)(Oc2ccc(C)cc2)Oc2ccc(C)cc2)cc1.Cc1ccc(OP(=O)(Oc2ccc(C)cc2)Oc2ccc(C)cc2)cc1.Cc1ccc(OP(=O)(Oc2ccc(C)cc2)Oc2ccc(C)cc2)cc1.[Nd+3].[O-][Cl+3]([O-])([O-])O,34.4%,23.7%,37.8%,27%,52.8%,25.7%
Cc1ccc(C(O)(c2ccc(C)cc2)c2ccccn2)cc1,-6.65%,16.9%,-7%,-13.8%,9.45%,-35%
[C-]#[O+].[C-]#[O+].[C-]#[O+].[C-]#[O+].[C-]#[O+].[C-]#[O+].[Fe].[Fe].c1ccc([P-]c2ccccc2[P-]c2ccccc2)cc1 (stereo unspecified),8.7%,26.9%,-11.3%,26.9%,12.6%,18.7%
CCN1C(=O)NC(=O)C(C)(N2CCCCC2)C1=O (stereo unspecified),13.4%,5.3%,25.9%,15.2%,10.7%,28.7%
CCCCSP(=O)(SCCCC)N1CCCCC1,98.9% (active),99.2% (active),98.8% (active),97.8% (active),98.8% (active),99% (active)
CC12CC/C(=N/NC(=O)Cc3c[nH]c4ccccc34)C=C1CCC1C2CCC2(C)C(OC(=O)c3ccccc3)CCC12 (stereo unspecified),35.8%,28.6%,24.1%,0.65%,3.3%,34.8%
O=C([O-])c1ccccc1[SH2+].[Cr+3].[NH-]CC[NH-].[NH-]CC[NH-].[O-][Cl+3]([O-])([O-])O,11.9%,-1.95%,-11.8%,-19.4%,1.35%,-26.4%
CC(=O)[O][Hg][c]1cc[c]([Hg])s1,99.5% (active),99.3% (active),99.5% (active),99.3% (active),99% (active),99.2% (active)
CCOP(=O)(OCC)/C(C#N)=C/c1cccc(OC)c1,57.5%,46.7%,45.6%,16.9%,30.8%,63%
C/C(CCl)=N\NC1=NC2(CCCCC2)P(=O)(NNc2ncccn2)S1 (stereo unspecified),3.7%,12%,19.9%,-0.5%,6.3%,15.2%
O=c1cc(CCl)occ1O,7.35%,19.5%,20.6%,-5.75%,16.1%,15.1%
CC(=O)[CH-]C(C)=O.F[P-](F)(F)(F)(F)F.[Co+3].[NH-]CC[NH-].[NH-]CC[NH-],-1.2%,-15.4%,-12.2%,-29.9%,-4.35%,-5.35%
C[N+](C)(C)CC1CCCC(C[N+](C)(C)C)C1=NO (stereo unspecified),24.9%,12.1%,-4.85%,19.7%,-1.5%,20.6%
[N-]=[N+]=C1C(=O)C2CC3CC1CC2C3 (stereo unspecified),-3.55%,12.7%,-9.35%,8.55%,1.9%,1.5%
O=NNc1cc(=O)[nH]c(=O)[nH]1,5.4%,-4.5%,-3.85%,-39.2%,-7.6%,-6.5%
O=C(O)CC(=O)O.[NH-]C1CCCCC1[NH-].[Pt+2] (stereo unspecified),23.7%,4.35%,21.4%,30.4%,21.4%,13.8%
COc1cc(C2c3cc4c(cc3C(O)[C@H]3COC(=O)[C@@H]23)OCO4)cc(OC)c1O (stereo partly specified),-36.4%,-28.7%,-28.8%,16.6%,6.55%,-7.9%

Compound,growth inhibition [1],growth inhibition [2],growth inhibition [3],growth inhibition [4],growth inhibition [5],growth inhibition [6]
O=C(O)C(O)(c1ccccc1)c1ccco1 (stereo unspecified),12.8%,1.8%,-5.25%,21.3%,-28.9%,12.7%
CC(=O)CC(C)=O.CC(=O)CC(C)=O.CC(=O)CC(C)=O.[La],27.8%,1.35%,12.2%,19.1%,-4.6%,1.15%
CCOP(=O)(OCC)OP(=O)(OCC)OCC,-9.35%,-29.6%,-42.7%,-10.1%,-49.4%,-13.4%
CN(CCC(=O)O)C1=Nc2ccc(Cl)cc2C(c2ccccc2)=[N+]([O-])C1,1.75%,6.15%,-14.2%,-1.4%,16.2%,6.85%
CC1=CC(=O)C2=C(C)C[C@H](O)[C@@H]3[C@H](OC(=O)[C@H]3C)[C@@H]12,-2.45%,2.95%,6.4%,17.2%,6.25%,8.85%
ClCCCN1CCN(c2ccccc2Cl)CC1,9.35%,-16.7%,7.45%,7.45%,1.15%,-7.8%
CC[N+](CC)(CC)CC#CC[N+](CC)(CC)CC,5.65%,5%,14.3%,1.45%,12.8%,6.1%
O=C(NC(Cl)=C(Cl)Cl)P(=O)(c1ccccc1)c1ccccc1,-16.6%,-28.3%,10.8%,17.2%,-5.4%,3%
CC(O)c1ccc(Br)cc1 (stereo unspecified),-7.95%,13.3%,3.55%,-72.4%,-1.45%,16%
COc1ccc2c3c1OC1C(OC)(OC)CC4(C=C2)CN(C)CCC314 (stereo unspecified),-31%,-22.4%,-20.4%,-11.4%,-23.9%,-11.8%
Cc1ccc(C)c(NP(=O)(Nc2cc(C)ccc2C)N(CCCl)CCCl)c1,30.2%,-4.4%,30.2%,8.1%,9.8%,-8.55%
COCC(C)OC(=O)Cc1ccccc1 (stereo unspecified),-10.9%,-8.2%,-8.6%,-85.6%,-49.1%,-31.1%
CCC(C)(Cl)c1ccccc1 (stereo unspecified),-11.7%,-21.6%,-13.6%,-0.4%,-21.4%,-14.1%
Oc1c(Cl)cc(Cl)cc1C1N(Cc2ccc(N(CCCl)CCCl)cc2Cl)CCCN1Cc1ccc(N(CCCl)CCCl)cc1Cl,-0.6%,15.6%,18.6%,-6%,-4%,18%
CCOP(=O)(OCC)/C(C#N)=C/c1ccccc1,19.2%,-23.1%,-8.95%,-33.8%,-11.3%,19.6%
COC(=O)CN(CCCl)P1(=O)OCCCN1CCCl (stereo unspecified),-17.4%,-1.1%,-5.5%,0.2%,10.3%,-4.8%
N#C[S-].N#C[S-].[Ni+2].c1ccc([PH+](c2ccccc2)c2ccccc2)cc1.c1ccc([PH+](c2ccccc2)c2ccccc2)cc1,35.5%,33.7%,50%,14.3%,34.2%,63%
CN(C)C1OCC(C)(C)CO1,-13.9%,-34.7%,-5.55%,12.3%,-18%,-7.1%
CN(C)c1ccc(C=O)cc1.[C-]#[O+].[C-]#[O+].[C-]#[O+].[Cr],-66.2%,-35.5%,-57.5%,1%,-18.4%,-38.9%
CC1(C)CN=C(Nc2ccc(Cl)cc2)S1,13.9%,1.45%,-12.1%,13.5%,-10.7%,-31.2%
